Results on 23 molecules are retold here after PubChem BioAssay.

“And” between values parts separate entries of the source, which are not always exact repeats. Equal entries are not always repeated. Inconclusive results are not listed. The source made the active and inactive calls. Unless noted, how the calls were made is not given here.

Assay [1] can be described thus: modulation of C. elegans fzo-1 (AID 1259413).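 Further: fzo-1 mutant C. elegans worms in liquid wells.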 Conditions: C. elegans fzo-1 modulator screen, mean read-out; stronger effect = higher value.
Assay [2] can be described thus: EMT-state selective cytotoxicity in co-culture – imaging, PC-3E GFP, TEM4-18 mCherry, primary screen (AID 1345086;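 active means compounds killing one labelled cell type while sparing the other, by normalised counts and ratio limits, not self-fluorescent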;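 on all read-outs here: cells exposed to compound for 72 h before imaging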;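 on red/green cell ratio (normalised): normalised mesenchymal count divided by normalised epithelial count so high means epithelial killing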). The note with it: PC-3E GFP / TEM4-18 mCherry co-culture, imaging cell counts, at 1 µM; for red/green cell ratio (normalised): actives lie on both sides, counts scaled to control wells, 1 = unselective.
Assay [3] concerns Aerobactin synthetase IucA (Klebsiella pneumoniae). Briefly: inhibition of K. pneumoniae IucA enzyme – biochemical, Tocris library, absorbance (AID 1345561).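 Further: 100% = enzyme without compound and 0% = no enzyme.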 The note with it: purified IucA enzyme assay, absorbance (OD) read-out; stronger effect = lower value;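 tested at 8 µM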.
The nature of assay [4]: viability loss in pontine glioma line – cell-based, SU-DIPG-XVII, MIPE5.0, CellTiter-Glo, qHTS, dose response (AID 1347060; cut-off not given, nearly all actives have AC50 up to about 26 µM;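 on AC50: cells exposed to compound for 48 hours before viability readout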). The note with it: CellTiter-Glo ATP luminescence. On the technique in general: ATP-based viability assays read luminescence as a measure of living cells.
Assay [5] in a line: viability loss in pontine glioma line – cell-based, SU-DIPG-XIII, MIPE4.0, CellTiter-Glo, qHTS, dose response (AID 1347061; cut-off not given, nearly all actives have AC50 up to about 37 µM;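 further: cells exposed to compound for 48 hours before readout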). The note with it: CellTiter-Glo ATP luminescence.
Assay [6] in a line: viability loss in pontine glioma line – cell-based, JHH-DIPG-1, MIPE4.0, CellTiter-Glo, qHTS, dose response (AID 1347062; cut-off not given, nearly all actives have AC50 up to about 27 µM;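 on AC50: cells exposed to compound for two days before readout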). Conditions: JHH-DIPG-1 viability, CellTiter-Glo ATP luminescence.
Assay [7] in a line: viability loss in pontine glioma line – cell-based, SU-DIPG-IV, MIPE4.0, CellTiter-Glo, qHTS, dose response (AID 1347063; cut-off not given, nearly all actives have AC50 up to about 30 µM;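 further: compound exposure lasted 48 hours before the viability readout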). The note with it: CellTiter-Glo ATP luminescence.
Assay [8] is described as follows: viability loss in pontine glioma line – cell-based, SU-DIPG-XIII, MIPE5.0, CellTiter-Glo, qHTS, dose response (AID 1347064; cut-off not given, nearly all actives have AC50 up to about 23 µM). Conditions: CellTiter-Glo ATP luminescence.
Where [9] appears, read: measured here: epithelial PC-3E GFP cell survival.
Setting [10] is: measured here: mesenchymal TEM4-18 mCherry cell survival.

By remaining activity is commonly meant the signal under treatment as a percentage of the control signal. Regarding `c1cnc(N2CCN(Cc3ccc4c(c3)OCO4)CC2)nc1`, the mean signal in assay [1] was 255 (inactive). Moreover, the red/green cell ratio (normalised) in assay [2] is 1.12 (inactive). Moreover, the normalised cell number in assay [2] (setting [9]) amounted to 0.85; in assay [2] (setting [10]) it was 0.96. The remaining activity in assay [3] is 119% (inactive).

Regarding `O=C(NCCN1CCOCC1)c1ccc(Cl)cc1`, in assay [1], the mean signal was 247 (inactive). Also, the red/green cell ratio (normalised) in assay [2] was 0.88 (inactive). Also, the normalised cell number in assay [2] (setting [9]) worked out at 0.89; in assay [2] (setting [10]), 0.79.

Regarding `CN1CCCCC1CCN1c2ccccc2Sc2ccc(S(C)=O)cc21` (stereo not given), the mean signal in assay [1] was 243 (inactive). For the same molecule, the red/green cell ratio (normalised) in assay [2] was 1.05 (inactive). The normalised cell number in assay [2] (setting [9]) came out at 1.11; in assay [2] (setting [10]), 1.16.

In the case of `CC(C)(C(=O)c1cccnc1)c1cccnc1`, the mean signal in assay [1] is 259 (inactive). Besides, in assay [2], the red/green cell ratio (normalised) is 0.85 (inactive). Besides, the normalised cell number in assay [2] (setting [9]) turned out to be 1.21; in assay [2] (setting [10]) it was 1.04.

`CCN1CCCC1CNC(=O)c1cc(S(=O)(=O)CC)c(N)cc1OC` (stereo not given): the mean signal in assay [1] was 235 (inactive). Also, in assay [2], the red/green cell ratio (normalised) is 1.01 (inactive). Also, the values for the normalised cell number in assay [2] (setting [9]) and in assay [2] (setting [10]) were 0.89 and 0.9, respectively. The remaining activity in assay [3] is 104% (inactive). Further, the call in assay [4], in assay [5], in assay [6], in assay [7] and in assay [8] was inactive.

On to `CC(=O)NS(=O)(=O)c1ccc(N)cc1`, for which the mean signal in assay [1] is 275 (inactive). The red/green cell ratio (normalised) in assay [2] is 1.56 (inactive). For the same molecule, the normalised cell number was 0.84 in assay [2] (setting [9]) and 1.31 in assay [2] (setting [10]).

In the case of `CCN1CCN(c2cc3c(cc2F)c(=O)c(C(=O)O)cn3C2CC2)CC1`, the mean signal in assay [1] was 280 (inactive). Further, the red/green cell ratio (normalised) in assay [2] is 1.09 (inactive). Also, the normalised cell number in assay [2] (setting [9]) stood at 1.12; in assay [2] (setting [10]) it was 1.23.

For the molecule `Cn1nnc2c(C(N)=O)ncn2c1=O`, the mean signal in assay [1] is 230 (inactive). In addition, the red/green cell ratio (normalised) in assay [2] is 1.08 (inactive). Also, the values for the normalised cell number in assay [2] (setting [9]) and in assay [2] (setting [10]) were 1.03 and 1.11, respectively. For the same molecule, in assay [3], the remaining activity was 102% (inactive). Also, the molecule was classed as inactive in assay [4], in assay [5], in assay [6], in assay [7] and in assay [8].

As to `CCc1nn(CCCN2CCN(c3cccc(Cl)c3)CC2)c(=O)n1CCOc1ccccc1`, in assay [1], the mean signal was 239 (inactive). Moreover, the red/green cell ratio (normalised) in assay [2] was 1.11 (inactive). Besides, the normalised cell number in assay [2] (setting [9]) amounted to 0.96; in assay [2] (setting [10]), 1.06. Further, the remaining activity in assay [3] was 104% (inactive).

Take `CCN(CC)CCNC(=O)c1cc(Cl)c(N)cc1OC`: the mean signal in assay [1] is 245 (inactive). In assay [2], the red/green cell ratio (normalised) was 1.02 (inactive). In addition, the normalised cell number is 1.09 in assay [2] (setting [9]) and 1.12 in assay [2] (setting [10]).

On to `NC1CCN(c2nc3c(cc2F)c(=O)c(C(=O)O)cn3-c2ccc(F)cc2F)C1` (stereo not given), for which the mean signal in assay [1] is 292 (inactive). Also, the red/green cell ratio (normalised) in assay [2] is 0.9 (inactive). Further, the normalised cell number in assay [2] (setting [9]) worked out at 1.14; in assay [2] (setting [10]), 1.02.

On to `COc1ccc(C(=O)NCc2ccc(OCCN(C)C)cc2)cc1OC`, for which the mean signal in assay [1] is 262 (inactive). Further, the red/green cell ratio (normalised) in assay [2] was 0.88 (inactive). Further, the normalised cell number in assay [2] (setting [9]) came out at 1.24; in assay [2] (setting [10]) it was 1.1.

In the case of `O=C(O)/C=C/c1ccc(Cn2ccnc2)cc1`, the mean signal in assay [1] is 275 (inactive). Further, the red/green cell ratio (normalised) in assay [2] is 1.06 (inactive). Moreover, the normalised cell number in assay [2] (setting [9]) was 1; in assay [2] (setting [10]), 1.05. Also, in assay [3], the remaining activity was 107% (inactive). For the same molecule, the outcome in assay [4], in assay [5], in assay [6], in assay [7] and in assay [8] was inactive.

Regarding `CN1CCN(c2c(F)cc3c(=O)c(C(=O)O)cn4c3c2SCC4)CC1`, the mean signal in assay [1] was 251 (inactive). Moreover, in assay [2], the red/green cell ratio (normalised) was 1.06 (inactive) and 1.18 (inactive). For the same molecule, the normalised cell number in assay [2] (setting [9]) is 1.01 and 0.81; in assay [2] (setting [10]), 1.07 and 0.95.

Consider `C[C@H]1COc2c(C3(N)CC3)c(F)cc3c(=O)c(C(=O)O)cn1c23`, for which the mean signal in assay [1] is 269 (inactive). Besides, the red/green cell ratio (normalised) in assay [2] was 1.3 (inactive) and 0.88 (inactive). Besides, the normalised cell number in assay [2] (setting [9]) is 0.98 and 1.07; in assay [2] (setting [10]), 1.28 and 0.94.

With `CC1CCN(CCCC(=O)c2ccc(F)cc2)CC1`, the mean signal in assay [1] is 246 (inactive). Also, in assay [2], the red/green cell ratio (normalised) is 0.9 (inactive). The normalised cell number in assay [2] (setting [9]) was determined as 0.97; in assay [2] (setting [10]) it was 0.88. Besides, the remaining activity in assay [3] is 103% (inactive).

As for `OCCOCCN1CCN(C2=Nc3ccccc3Sc3ccccc32)CC1`, in assay [1], the mean signal is 248 (inactive). The red/green cell ratio (normalised) in assay [2] was 0.87 (inactive). The normalised cell number in assay [2] (setting [9]) was found to be 1.08; in assay [2] (setting [10]), 0.94.

Take `CCOC(=O)C1=C(C)NC(C)=C(C(=O)OC)C1c1cccc(Cl)c1Cl` (stereo not given): in assay [1], the mean signal was 217 (inactive). The red/green cell ratio (normalised) in assay [2] is 1.08 (inactive). The figures for the normalised cell number in assay [2] (setting [9]) and in assay [2] (setting [10]) were 1.11 and 1.2, respectively.

`CCc1oc2ccccc2c1C(=O)c1cc(Br)c(O)c(Br)c1`: in assay [1], the mean signal is 252 (inactive). Also, in assay [2], the red/green cell ratio (normalised) is 0.88 (inactive). Moreover, the figures for the normalised cell number in assay [2] (setting [9]) and in assay [2] (setting [10]) were 1.08 and 0.95, respectively.

Regarding `Cc1ncc([N+](=O)[O-])n1CC(O)CCl` (stereo not given), in assay [1], the mean signal was 246 (inactive). Further, the red/green cell ratio (normalised) in assay [2] was 1.07 (inactive). The normalised cell number turned out to be 1.1 in assay [2] (setting [9]) and 1.18 in assay [2] (setting [10]).

With `OCc1cc(C(O)CNCCCCCCOCCCCc2ccccc2)ccc1O` (stereo not given), the mean signal in assay [1] was 253 (inactive). For the same molecule, the red/green cell ratio (normalised) in assay [2] was 1.18 (inactive). For the same molecule, the normalised cell number in assay [2] (setting [9]) came to 0.82; in assay [2] (setting [10]) it was 0.97. In addition, the remaining activity in assay [3] was 115% (inactive).

As to `COC(=O)C1=C(C)NC(C)=C(C(=O)OC(C)C)C1c1cccc2nonc12` (stereo not given), the mean signal in assay [1] is 273 (inactive). Besides, the red/green cell ratio (normalised) in assay [2] is 1.19 (inactive). Also, the normalised cell number was 0.87 in assay [2] (setting [9]) and 1.04 in assay [2] (setting [10]). Moreover, the remaining activity in assay [3] is 109% (inactive). Further, the call in assay [6] and in assay [7] was inactive.

What is called AC50 is the concentration giving half of the maximal activity seen. For `CC[C@@]1(O)C(=O)OCc2c1cc1n(c2=O)Cc2cc3c(CN(C)C)c(O)ccc3nc2-1`, in assay [1], the mean signal is 251 (inactive). In assay [2], the red/green cell ratio (normalised) was 1.81 (inactive). The normalised cell number in assay [2] (setting [9]) amounted to 0.19; in assay [2] (setting [10]) it was 0.34. The values for the AC50 in assay [4], in assay [6] and in assay [7] were 52.5 nM (active), 8330 nM (active) and 332 nM (active), respectively.
